Data on 15 sequences can be found in the OligoGym collection.

The target in the first test is INPP5F. In words: pooled miR-30 sensor sort-seq; sequence = guide strand. As to conditions: shRNA.
The sequence TTCATTTGAAACTTGATTGGTC came in with a sensor-assay potency score (higher = more potent) of 0.857.

In turn, TTGCTTGGTGATCTGCAGCATC yielded a sensor-assay potency score (higher = more potent) of -0.92.

On to TTCACTTCTGTCCAGCCGCGGT, for which the sensor-assay potency score (higher = more potent) was -1.35.

The next test addresses INVS. The description is as above. The conditions noted are these: shRNA.
TTTGTTTTCTTCCTCTCGCTTT yielded a sensor-assay potency score (higher = more potent) of 0.0611.

In turn, AACATCAGTAGCATCTACTTGA gave a sensor-assay potency score (higher = more potent) of 0.641.

In turn, TAAGACGTTATATTGCAGCTTT gave a sensor-assay potency score (higher = more potent) of 0.127.

TTAATATCTGGCAAACATCAGC returned a sensor-assay potency score (higher = more potent) of -0.861.

Take TACTTGAGCATTATTTTCCAGT: the sensor-assay potency score (higher = more potent) was -0.382.

For TTTTATTCACATCTGCTCCTGC, the sensor-assay potency score (higher = more potent) worked out at 0.562.

Sequence TAGAAGAGAATGTCCATCTTGG showed a sensor-assay potency score (higher = more potent) of 0.67.

As to TTGGTCAACTAGATCTACCCTT, the sensor-assay potency score (higher = more potent) worked out at 0.547.

On to TTTTAAAAACACTTTAACCGTT, for which the sensor-assay potency score (higher = more potent) is -0.842.

The sequence TTATTTTCTATTAATATCTGGC had a sensor-assay potency score (higher = more potent) of 0.295.

The sequence TTCGTGAGAACAACCATAGATT yielded a sensor-assay potency score (higher = more potent) of -0.97.

Consider TTTAAAAACACTTTAACCGTTT, for which the sensor-assay potency score (higher = more potent) is -0.562.
